# Data reported in the supplement of paper PMC10037445.
# ± gives the standard deviation of the averaged measurements. In all, about 2,900 compounds were measured (“NF-kB SEAP reporter activity, fold change vs agonist alone”: median about 0.99, highest 2% from about 2.6 on). Many of the other results were omitted from the sample, so the highest values are more common in it than they were.
# Experiments:
# RAW-Dual [1] = experiment: NF-kB SEAP reporter activity, fold change vs agonist alone; cytotoxicity flag (confluency mask): not cytotoxic; higher = enhanced NF-kB activity
# Outline: (§1)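 RAW-Dual macrophages (50,000 cells/well in DMEM, 384-well plates) received 50 nL of library stock by pin tool, then a PRR agonist 1 h later, and were kept at 37 °C, 5% CO2. After 20 hours, supernatant was read for IRF by QuantiLuc luminescence and for NF-κB by QuantiBlue absorbance at 620 nm. Reporter activity is fold change over agonist-alone wells. Cytotoxic wells had IncuCyte confluency below 70% of agonist controls in both mask sets.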
# RAW-Dual [2] = experiment: NF-kB SEAP reporter activity, fold change vs agonist alone; higher = enhanced NF-kB activity; details: cytotoxicity flag (confluency mask): not cytotoxic
# Outline: as §1
# [3] = agonist: ODN 1826 (TLR9) 0.5 ug/mL
# [4] = agonist: Pam2CSK4 (TLR2/6) 0.1 ug/mL
# [5] = agonist: Pam3CSK4 (TLR2/1) 0.1 ug/mL
# [6] = library stock concentration (final ~1000-fold dilution): 10 mM, agonist: Imiquimod (TLR7) […]
# [7] = library stock concentration (final ~1000-fold dilution): 10 mM, agonist: MPLA (TLR4) […]
compound,measurement,setting,value
CC1OC(OC2C(=O)c3c(O)cc(O)cc3OC2c2ccc(O)cc2)C(O)C(O)C1O (stereo not given) (library stock concentration (final ~1000-fold dilution): 10 mM),NF-kB SEAP reporter activity,RAW-Dual [1]; agonist: LPS (TLR4) 0.1 ug/mL,1.09 ± 0.015
same,NF-kB SEAP reporter activity,RAW-Dual [1]; [3],0.9919 ± 0.0043
same,NF-kB SEAP reporter activity,RAW-Dual [1]; [4],1.06 ± 0.064
same,NF-kB SEAP reporter activity,RAW-Dual [1]; [5],1.39 ± 0.41
CC1OC(OC2C(=O)c3c(O)cc(O)cc3OC2c2ccc(O)cc2)C(O)C(O)C1O (stereo not given),NF-kB SEAP reporter activity,RAW-Dual [2]; [6],1.03 ± 0.025
same,NF-kB SEAP reporter activity,RAW-Dual [2]; [7],1.04 ± 0.041
O=C1NC(=O)C(c2cnc3ccccn23)=C1c1cn2c3c(cc(F)cc13)CN(C(=O)N1CCCCC1)CC2 (library stock concentration (final ~1000-fold dilution): 10 mM),NF-kB SEAP reporter activity,RAW-Dual [1]; agonist: LPS (TLR4) 0.1 ug/mL,3.19
same,NF-kB SEAP reporter activity,RAW-Dual [1]; [3],2.72
same,NF-kB SEAP reporter activity,RAW-Dual [1]; [4],1.42
same,NF-kB SEAP reporter activity,RAW-Dual [1]; [5],1.84
O=C1NC(=O)C(c2cnc3ccccn23)=C1c1cn2c3c(cc(F)cc13)CN(C(=O)N1CCCCC1)CC2,NF-kB SEAP reporter activity,RAW-Dual [2]; [6],2.62
same,NF-kB SEAP reporter activity,RAW-Dual [2]; [7],2.43
CC(C(=O)Nc1ccc(Cl)cc1)C1CCC(c2ccnc3ccc(F)cc23)CC1 (stereo not given),NF-kB SEAP reporter activity,RAW-Dual [2]; [6],1.51
same,NF-kB SEAP reporter activity,RAW-Dual [2]; [7],1.55
CC(C(=O)Nc1ccc(Cl)cc1)C1CCC(c2ccnc3ccc(F)cc23)CC1 (stereo not given) (library stock concentration (final ~1000-fold dilution): 10 mM),NF-kB SEAP reporter activity,RAW-Dual [1]; agonist: LPS (TLR4) 0.1 ug/mL,0.974
same,NF-kB SEAP reporter activity,RAW-Dual [1]; [3],1.05
same,NF-kB SEAP reporter activity,RAW-Dual [1]; [4],0.52
same,NF-kB SEAP reporter activity,RAW-Dual [1]; [5],0.738
COc1ccc(CNCc2cccc3ccccc23)cc1.Cl (library stock concentration (final ~1000-fold dilution): 10 mM),NF-kB SEAP reporter activity,RAW-Dual [1]; agonist: LPS (TLR4) 0.1 ug/mL,1.45
same,NF-kB SEAP reporter activity,RAW-Dual [1]; [3],0.82
same,NF-kB SEAP reporter activity,RAW-Dual [1]; [4],1.04
same,NF-kB SEAP reporter activity,RAW-Dual [1]; [5],1.06
COc1ccc(CNCc2cccc3ccccc23)cc1.Cl,NF-kB SEAP reporter activity,RAW-Dual [2]; [6],1.34
same,NF-kB SEAP reporter activity,RAW-Dual [2]; [7],1.44
COC1CC2CCC(C)C(O)(O2)C(=O)C(=O)N2CCCCC2C(=O)OC(C(C)CC2CCC(OC(=O)C(C)(CO)CO)C(OC)C2)CC(=O)C(C)C=C(C)C(O)C(OC)C(=O)C(C)CC(C)C=CC=CC=C1C (stereo not given) (library stock concentration (final ~1000-fold dilution): 10 mM),NF-kB SEAP reporter activity,RAW-Dual [1]; agonist: LPS (TLR4) 0.1 ug/mL,3.85
same,NF-kB SEAP reporter activity,RAW-Dual [1]; [3],3.11
same,NF-kB SEAP reporter activity,RAW-Dual [1]; [4],1.33
same,NF-kB SEAP reporter activity,RAW-Dual [1]; [5],2.09
COC1CC2CCC(C)C(O)(O2)C(=O)C(=O)N2CCCCC2C(=O)OC(C(C)CC2CCC(OC(=O)C(C)(CO)CO)C(OC)C2)CC(=O)C(C)C=C(C)C(O)C(OC)C(=O)C(C)CC(C)C=CC=CC=C1C (stereo not given),NF-kB SEAP reporter activity,RAW-Dual [2]; [6],2.36
same,NF-kB SEAP reporter activity,RAW-Dual [2]; [7],2.41
COC1CC2CCC(C)C(O)(O2)C(=O)C(=O)N2CCCCC2C(=O)OC(C(C)CC2CCC(OCCO)C(OC)C2)CC(=O)C(C)C=C(C)C(O)C(OC)C(=O)C(C)CC(C)C=CC=CC=C1C (stereo not given) (library stock concentration (final ~1000-fold dilution): 10 mM),NF-kB SEAP reporter activity,RAW-Dual [1]; agonist: LPS (TLR4) 0.1 ug/mL,1.83
same,NF-kB SEAP reporter activity,RAW-Dual [1]; [3],1.7
same,NF-kB SEAP reporter activity,RAW-Dual [1]; [4],0.629
same,NF-kB SEAP reporter activity,RAW-Dual [1]; [5],0.915
COC1CC2CCC(C)C(O)(O2)C(=O)C(=O)N2CCCCC2C(=O)OC(C(C)CC2CCC(OCCO)C(OC)C2)CC(=O)C(C)C=C(C)C(O)C(OC)C(=O)C(C)CC(C)C=CC=CC=C1C (stereo not given),NF-kB SEAP reporter activity,RAW-Dual [2]; [6],1.77
same,NF-kB SEAP reporter activity,RAW-Dual [2]; [7],1.92
COC1CC2CCC(C)C(O)(O2)C(=O)C(=O)N2CCCCC2C(=O)OC(C(C)CC2CCC(O)C(OC)C2)CC(=O)C(C)C=C(C)C(O)C(OC)C(=O)C(C)CC(C)C=CC=CC=C1C (stereo not given),NF-kB SEAP reporter activity,RAW-Dual [2]; [6],1.44
same,NF-kB SEAP reporter activity,RAW-Dual [2]; [7],1.5
same,NF-kB SEAP reporter activity,"RAW-Dual [2]; library stock concentration (final ~1000-fold dilution): .1 mM, agonist: Imiquimod (TLR7) […]",1.35
same,NF-kB SEAP reporter activity,"RAW-Dual [2]; library stock concentration (final ~1000-fold dilution): .1 mM, agonist: MPLA (TLR4) […]",1.19
